Activity calls are given as the source filed them. Rule for the calls: active = hit-call score of the fitted dose curve at least 0.9, where 1 is the maximum; inactive = score below 0.9.

Drawing on PubChem BioAssay (EPA / NIEHS), this text covers outcome and AC50 for 40 compounds.

The test is described as follows: ATG_BRE_CIS: Attagene CIS-FACTORIAL HepG2 Assay for human Bone Morphogenetic Protein (BMP) Response Element (BRE) (AID 2282933). The settings on record: HepG2 BMP response element reporter, Attagene transcription factor profiling; actives raise or lower the signal. The method, then:
ATG_CIS is a cell-based, multiplexed-readout assay that uses HepG2, a human liver cell line, with measurements taken at 24 hours after chemical dosing in a 24-well plate.ATG_BRE_CIS is one of 52 assay component(s) measured or calculated from the ATG_CIS assay. It is designed to make measurements of mRNA induction, a form of inducible reporter, as detected with fluorescence intensity signals by Reverse transcription polymerase chain reaction (RT-PCR) and Capillary electrophoresis technology.Data from the assay component ATG_BRE_CIS was analyzed into 1 assay endpoint. This assay endpoint, ATG_BRE_CIS, was analyzed with bidirectional fitting relative to DMSO as the negative control and baseline of activity. Using a type of inducible reporter, measures of mRNA for gain or loss-of-signal activity can be used to understand the reporter gene at the transcription factor-level as they relate to the gene SMAD1. Furthermore, this assay endpoint can be referred to as a primary readout, because this assay has produced multiple assay endpoints where this one serves a reporter gene function. To generalize the intended target to other relatable targets, this assay endpoint is annotated to the dna binding intended target family, where the subfamily is Smad protein.
Human liver HepG2 cells are transiently transfected with multiple reporter transcription units (MRTUs) in 6-well plates using FuGene 6 reagent (Roche; 3 ml FuGene/1 mg DNA). The MRTU constructs are regulated by a cis-regulating element (promoter). […] A major difference between the CIS and TRANS system is that in CIS activities of endogenous TFs are measured, whereas the TRANS assay evaluates changes in activities of exogenous, chimeric NR-Gal4 proteins. […] At the end of 24 hour incubation, total RNA was isolated using TriZol reagent (Invitrogen). The isolated RNA is then reverse-transcribed using oligo(dT) primer and Mo-MLV reverse transcriptase (Invitrogen) with DNAse I (Ambion) treatment for 30 min. The one-tenth of the produced cDNA was amplified by PCR using Taq DNA polymerase (Invitrogen) and two reporter sequence-specific primers. The PCR products were fluorescently labeled by primer extension with 6-arboxyfluorescein (6-FAM) 5'-labeled reporter sequence-specific primer (2 min at 95 C, 20 s at 68 C and 10 min at 72 C) and these products were digested with 5U of HpaI (New England Biolabs) for 2h at 37 C. The fragments were purified using Qiaquick PCR columns (Qiagen), analyzed on an ABI 3130xL genetic analyzer (Applied Biosystems) with peak positions identified by using a set of X-rhodamine (ROX)-labeled MapMarker1000 molecular weight standards (BioVentures). The raw capillary electrophoresis data was processed using Attagraph software (Attagene).
As for `C=C[Si](OC(C)=O)(OC(C)=O)OC(C)=O`, the outcome was inactive. `Cc1cnc(NC(=O)C2=C(O)c3ccccc3S(=O)(=O)N2C)s1`: the compound was classed as inactive. `CCO[Si](C)(OCC)OCC`: the result was inactive.

Consider `CCN(CC#N)c1cccc(C)c1`, for which the compound was called inactive. On to `C=C(C)[C@H]1CC=C(C)CC1`, for which the compound was called inactive. In the case of `O=C1c2ccccc2C(=O)C1c1nc2ccccc2c(Br)c1O`, the concentration at half-maximal activity (AC50) (usually the concentration giving half of the maximal activity seen) is 100 µM (active).

In the case of `CC[C@H]1OC(=O)[C@H](C)[C@@H](O[C@H]2C[C@@](C)(OC)[C@@H](O)[C@H](C)O2)[C@H](C)[C@@H](O[C@@H]2O[C@H](C)C[C@H](N(C)C)[C@H]2O)[C@](C)(O)C[C@@H](C)C(=NOCOCCOC)[C@H](C)[C@@H](O)[C@]1(C)O`, the compound was called inactive. On to `Cc1cc(C)c(C)cc1C`, for which the outcome was inactive. On to `O=c1[nH]c(=O)c2[nH]c(=O)[nH]c2[nH]1`, for which the compound was classed as inactive. For the compound `O=C(O)CC(C(=O)O)C(CC(=O)O)C(=O)O` (stereo not given), the compound was called inactive. With `C=CC(C)(CCC=C(C)C)OC(=O)C(C)C` (stereo not given), the compound was called inactive. Same read-out and setting: the same measure for `COc1cc(C)ccc1C(C)C`: “inactive”. `Cc1ccccc1C`: the call was inactive. `CCCCC/C=C\CCC=O`: the compound was called inactive. With `O=c1cc[nH]c(=S)[nH]1`, the call was inactive. On to `CNC(=S)NN`, for which the outcome was inactive. On to `CCCOCCOCCOCCO`, for which the outcome was inactive. Regarding `CC(C)c1ccc(C=O)cc1`, the outcome was inactive. Same read-out and setting: the same measure for `CCCc1ccc(OC)cc1`: “inactive”. In the case of `O=c1c2ccccc2oc2ccccc12`, the compound was called inactive. `CC/C=C\CCOC(=O)CCCCC`: the compound was classed as inactive. In the case of `O=C1CCCCCCCCCCC(=O)OCCO1`, the compound was classed as inactive. Consider `O=c1[nH]nc(-c2ccc([N+](=O)[O-])o2)o1`, for which the call was inactive. For the compound `O=c1cc(-c2ccccc2)oc2ccccc12`, the half-maximal activity concentration (AC50) is 133 µM (active).

In the case of `Nc1ccc(-c2ccc(F)cc2)cc1`, the call was inactive. For the compound `CC1=CC[C@H]2C[C@@H]1C2(C)C`, the call was inactive. In the case of `Nc1ccc(Oc2ccc(N)c(N)c2)cc1`, the result was inactive. In the case of `O=C(c1ccccc1)C1CCC1`, the outcome was inactive. With `C=CCOc1c(Br)cc(Br)cc1Br`, the call was inactive. For the compound `N#[N+]c1ccc2c(S(=O)(=O)[O-])cccc2c1O`, the call was inactive. As to `CCCNC(=O)NS(=O)(=O)c1ccc(Cl)cc1`, the compound was classed as inactive.

As to `CC(CC=O)CCCC(C)(C)O` (stereo not given), the compound was called inactive.

For `O=c1n(CCO)c(=O)n(CCO)c(=O)n1CCO`, the compound was classed as inactive. Regarding `CC=CC(=O)N(CC)c1ccccc1C`, the compound was called inactive. Turning to `CCOC(F)(F)C(F)(F)C(F)(F)C(F)(F)F`, the result was inactive.

For `Clc1nc2ccccc2s1`, the compound was called inactive. Consider `CCC(=O)Oc1ccc(/C(CC)=C(\CC)c2ccc(OC(=O)CC)cc2)cc1`, for which the result was inactive. Turning to `CCN(CCO)c1cccc(C)c1`, the compound was classed as inactive. `S=C(NC1CCCCC1)NC1CCCCC1`: the result was inactive. Same read-out and setting: the entry for `CC(C)(C)c1ccc(-c2ccc(C(C)(C)C)cc2)cc1` is “inactive”.
